Bioassay records as filed in PubChem.
ZTA counter = counter-screen for EBNA-1 inhibitors: inhibitors of Epstein-Barr virus ZTA | inhibition, % at 11 µM | AID 2234 | actives 0.15% (n = 320,000) | ZTA-DNA binding, fluorescence polarization | P03206; in the data active means inhibition above about 33%
EBNA-1 inhibitor = blocks EBNA-1 binding to DNA | EBNA-1 DNA binding, fluorescence polarization | inhibition, % at 14.8 µM | actives 0.34% (n = 300,000) | AID 1950; in the data active means inhibition above about 28%
MEX-5 binding = C. elegans MEX-5 TCR-2 RNA binding activity | Q9XUB2 | activity score (negative = inhibition of binding), % at 10 µM | actives 0.38% (n = 300,000) | MEX-5/FITC-TCR2 RNA binding, fluorescence polarization; hits give low values;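 active means inhibition past about -25% in most replicates, and total fluorescence under double the plate's negative control median, limit read from the data; inconclusive means replicates evenly split on the limit, or fluorescence at least double controls; inactive means too little inhibition in most replicates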
Target sequence (Q9XUB2 whole entry, looked up): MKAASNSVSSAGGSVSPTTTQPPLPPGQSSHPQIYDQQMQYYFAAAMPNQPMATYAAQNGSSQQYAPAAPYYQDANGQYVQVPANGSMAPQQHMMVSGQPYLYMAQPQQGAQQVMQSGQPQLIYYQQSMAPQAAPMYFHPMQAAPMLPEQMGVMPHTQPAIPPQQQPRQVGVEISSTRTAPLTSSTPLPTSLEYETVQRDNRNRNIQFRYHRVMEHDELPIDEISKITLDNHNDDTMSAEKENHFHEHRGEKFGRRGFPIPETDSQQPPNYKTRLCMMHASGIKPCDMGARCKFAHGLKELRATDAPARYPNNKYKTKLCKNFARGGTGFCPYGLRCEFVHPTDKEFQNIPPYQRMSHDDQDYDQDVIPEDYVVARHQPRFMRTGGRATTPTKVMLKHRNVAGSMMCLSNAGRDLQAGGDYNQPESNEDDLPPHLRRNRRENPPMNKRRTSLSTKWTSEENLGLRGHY
EBV gp42 block = EBV gp42 inhibition; Q1HVG2; Fluorescence polarization binding assay, mP read-out; inhibition, % (tested at 21.74 µM); actives 0.42% (n = 220,000); in the data active means inhibition above about 50%
Target sequence (Q1HVG2 whole entry, looked up): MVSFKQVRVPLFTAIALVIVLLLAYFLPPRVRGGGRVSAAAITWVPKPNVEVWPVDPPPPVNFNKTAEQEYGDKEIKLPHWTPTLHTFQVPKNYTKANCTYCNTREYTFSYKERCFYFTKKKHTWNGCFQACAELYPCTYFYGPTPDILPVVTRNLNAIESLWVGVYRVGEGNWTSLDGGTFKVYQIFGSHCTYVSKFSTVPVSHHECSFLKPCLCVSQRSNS
Large screens that a line does not name were inactive. Compounds with a hit are over-represented: about 1% of the library has one in this group of screens.

COc1ccc2ccc(C(C)(C(C)=O)C(=O)OC(C)C)cc2c1 (stereo not given)	none (no result: EBNA-1 inhibitor, MEX-5 binding, EBV gp42 block)
CCOC(=O)c1cc(-c2ccc(/C=C3/C(=O)NC(=O)C(C#N)=C3C)o2)ccc1Cl	EBV gp42 block 106.0
COc1ccc(NC(=O)c2ccccc2-c2ccc(C(F)(F)F)cc2)cc1S(=O)(=O)N1CCOCC1	none
Cc1nc2sc3c(c2c(=O)[nH]1)CCC3	none
Cc1ccc(-n2ncc3c2CCCC3NC(=O)CSc2ccccn2)cc1C (stereo not given)	none (no result: EBV gp42 block)
COc1ccc(C2=CC3=C(Br)C(=O)C(C)(OC(=O)c4ccc(Cl)nc4)C(=O)C3=CO2)cc1 (stereo not given)	MEX-5 binding -30.3
CN1CCc2cccc3c2C1Cc1ccc(O)c(O)c1-3 (stereo not given)	MEX-5 binding -83 (no result: EBV gp42 block)
Cc1nc2sccn2c(=O)c1S(=O)(=O)Nc1ccc(N2CCN(S(C)(=O)=O)CC2)cc1	none (no result: EBV gp42 block)
CCOC(=O)c1c(C)[nH]c(C)c1C(=O)CSc1nc2ccccc2n1CCOC	none
COC(=O)c1cc2ccccn2c2c(C(=O)OC)c(C(=O)OC)cc1-2	none
NC(CO)C(=O)NNCc1ccc(O)c(O)c1O (stereo not given)	MEX-5 binding -33
CN(C)c1ccc(/C=N/NC2=NS(=O)(=O)c3ccccc32)cc1	MEX-5 binding -41 (no result: EBV gp42 block)
COC(=O)CCC(=O)OC1(C)C(=O)C2=COC(c3ccc(OC)cc3)=CC2=C(Br)C1=O (stereo not given)	none
O=C(O)c1ccc2c(c1)[C@@H]1C=CC[C@@H]1[C@H](c1ccccn1)N2	ZTA counter 80, MEX-5 binding -100 (no result: EBV gp42 block)
COc1ccc(NC(=O)/C=C/c2cccc(Br)c2)cn1	MEX-5 binding -33 (no result: EBV gp42 block)
O=C(Nc1cccc(S(=O)(=O)N2CCCCC2)c1)C1CCCN1S(=O)(=O)c1ccccc1F (stereo not given)	none (no result: EBNA-1 inhibitor, MEX-5 binding, EBV gp42 block)
O=c1oc2cc(O)ccc2cc1-c1nc2c(s1)CCc1ccccc1-2	EBV gp42 block 126.6 (no result: MEX-5 binding)
CCOc1ccc(C(=O)Nc2ccc(C(=O)N3CCOCC3)cc2)c(OCC)c1	none (no result: EBV gp42 block)
Cn1cc(Cl)c(C(=O)Nc2nc3ccc([N+](=O)[O-])cc3s2)n1	EBV gp42 block 67
CCOc1cccc(NC(=O)C2CCCN(S(=O)(=O)c3ccc(-n4cnnn4)cc3)C2)c1 (stereo not given)	none
CC1=NN(C(N)=S)C(=O)C1N=Nc1cccc(Cl)c1 (stereo not given)	none (no result: EBV gp42 block)
CCOc1cccc(C2C(C(=O)c3ccc(C)o3)=C(O)C(=O)N2Cc2ccncc2)c1 (stereo not given)	none
Cn1c(SCC(=O)NCC2CCCO2)nc2c(c1=O)SCC2 (stereo not given)	none (no result: EBV gp42 block)
O=C1Nc2ccc3sc4ccccc4c3c2C1=O	EBV gp42 block 58
Cc1c(N2C(=O)c3cccc4cccc(c34)C2=O)c(=O)n(-c2ccccc2)n1C	none
OC(C#Cc1ccccn1)c1cccs1 (stereo not given)	MEX-5 binding -35
CCCCn1c(N)c(N(CCOC)C(=O)CCS(=O)(=O)c2ccc(Cl)cc2)c(=O)[nH]c1=O	none (no result: EBV gp42 block)
COc1cc(OC)cc(OC(=O)C2CCN(C3=NS(=O)(=O)c4ccccc43)CC2)c1	none (no result: EBNA-1 inhibitor, MEX-5 binding, EBV gp42 block)
Cc1ccc2[nH]c(=O)c(CN(CCO)Cc3nnnn3CCc3ccccc3)cc2c1	MEX-5 binding -32.0
CCN1/C(=C/c2ccc3cc(C)ccc3[n+]2CC)Sc2cc(C)ccc21	none (no result: ZTA counter, EBNA-1 inhibitor, MEX-5 binding)
C=CCN1CC(c2nc3ccccc3n2CCOc2ccccc2)CC1=O (stereo not given)	EBV gp42 block 58
Cc1ccc(CN2CC(C(=O)N(C)CC(=O)Nc3cccc(F)c3)CC2=O)cc1 (stereo not given)	none (no result: EBV gp42 block)
CCCCCCCNC(=O)C1(CC2CC(c3ccc(Cl)cc3)=NO2)CCN(C(=O)c2cc(OCC)c(OCC)c(OCC)c2)CC1 (stereo not given)	none (no result: EBV gp42 block)
O=[N+]([O-])c1cc(Br)c(O)c(C=Nc2ccc(N3CCOCC3)cc2)c1	ZTA counter 126.7, EBNA-1 inhibitor 57.2
N=c1c(S(=O)(=O)c2ccccc2)cc2c(=O)n3ccccc3nc2n1C1CCCC1	none (no result: EBV gp42 block)
COc1cc(C2C(C#N)=C(N)Oc3n[nH]c(-c4cccnc4)c32)cc(Br)c1O (stereo not given)	MEX-5 binding -34
COc1cc(CNc2ccc(N3CCOCC3)cc2)cc(Br)c1OC	none
O=C(CSc1nc(-c2ccc(F)cc2)nc2c1Cc1ccccc1O2)Nc1ccc(C(=O)O)cc1	EBV gp42 block 74 (no result: ZTA counter, EBNA-1 inhibitor, MEX-5 binding)
O=C(NCC1CCCO1)c1nn2c(C(F)(F)F)cc(-c3cc(Br)cs3)nc2c1Br (stereo not given)	MEX-5 binding -52.9 (no result: EBV gp42 block)
COc1ccccc1N1C(=O)C(Cl)=C(Nc2ccccc2O)C1=O	MEX-5 binding -29 (no result: ZTA counter, EBNA-1 inhibitor)
Nc1ccc(N2CCCCCC2)cc1	ZTA counter 165, EBNA-1 inhibitor 93 (no result: MEX-5 binding)
O=C(O)c1ccccc1-c1ccc(/C=C/c2cc(C(F)(F)F)[nH]c(=O)n2)o1	MEX-5 binding inconclusive (no result: ZTA counter, EBNA-1 inhibitor)
COc1ccc(-n2c(=O)/c(=C\c3cccs3)s/c2=C(/C#N)C(=O)NCCN2CCOCC2)cc1	none
COc1ccc(Cl)cc1NC(=O)CN(C)C(=O)C12CC3CC(CC(Cl)(C3)C1)C2	none (no result: ZTA counter, EBNA-1 inhibitor, EBV gp42 block)
C=CCOc1cccc(C2C(C(=O)c3cccs3)=C(O)C(=O)N2Cc2cccnc2)c1 (stereo not given)	none
O=C1C(Cl)=C(Nc2ccccc2O)C(=O)N1c1ccccc1	MEX-5 binding -31
c1ccc(-c2nc(-c3ccccn3)nc(-c3ccccn3)n2)nc1	MEX-5 binding -39.5
Cn1c(=O)c(N)c2c3c(c(Br)ccc31)C(=O)c1ccccc1-2	MEX-5 binding -39, EBV gp42 block 171
CCOC(=O)c1c2ccc(OCC(=O)N/N=C/c3ccc(C)cc3)cc2n2ccccc12	MEX-5 binding -29.4
Cn1c(=O)c2[nH]c(N/N=C(/C#N)C(N)=O)nc2n(C)c1=O	MEX-5 binding -27.4
CCOc1cccc(C2C(C(=O)c3ccc(C)o3)=C(O)C(=O)N2c2nccs2)c1 (stereo not given)	MEX-5 binding -71, EBV gp42 block 172
C=CCn1c(=O)/c(=C\c2ccsc2)s/c1=C(/C#N)C(=O)NCCN1CCOCC1	MEX-5 binding -46
CCN1/C(=C2/SC(=S)N(NC(C)=O)C2=O)Sc2ccc(OC)cc21	MEX-5 binding -46.3 (no result: EBV gp42 block)
CCOc1ccc2nc(N3CCOCC3)nc(C)c2c1	none
Cc1cc(/C=C2\SC(=S)N(Cc3ccco3)C2=O)c(C)n1-c1cccnc1	MEX-5 binding -62, EBV gp42 block 122 (no result: ZTA counter, EBNA-1 inhibitor)
O=C(O)C1Nc2ccc(Br)cc2C2C=CCC12 (stereo not given)	MEX-5 binding -30 (no result: EBV gp42 block)
O=c1c(/C=N/Nc2ccccc2)c(Sc2nnnn2-c2ccccc2)nc2ccccn12	EBV gp42 block 152.4 (no result: ZTA counter, EBNA-1 inhibitor, MEX-5 binding)
COCCNc1c2c(c(C#N)c3nc4ccccc4n13)CCCC2	none
O=C(/C=C/c1ccco1)NC(=S)NNC(=O)c1ccco1	MEX-5 binding -25.8
Cn1nccc1C(=O)N(CCN1CCCCC1)CC1CCCN(C2CCCC2)C1 (stereo not given)	none (no result: EBV gp42 block)
CCOc1cc(C=C2C(=O)c3ccccc3C2=O)ccc1OCC(=O)Nc1ccc(C)cc1	MEX-5 binding -36.1, EBV gp42 block 87.7
COC(=O)c1cc2c(C)c(C)c3ccccn3c-2c1C(=O)OC	MEX-5 binding inconclusive, EBV gp42 block 50.5
c1ccc(C2=NNC(c3ccccn3)=NN2)nc1	MEX-5 binding -36.3 (no result: EBV gp42 block)
O=S(=O)(NC(=NCc1ccccc1)c1ccccc1)c1ccccc1	none (no result: EBV gp42 block)
